# Most compounds without a hit are left out; they make up all but 12% or so of the library.
# G9a inh: blocks human histone lysine methyltransferase G9a; Q96KQ7; G9a H3K9 monomethylation, AlphaScreen, 2 h; Potency, µM (titrated, usually from 102 µM), actives largely listed as inhibitors; 8.8% of 350,000 active; further: nearly all actives have a fitted effect of over 75% in size
# Target sequence (Q96KQ7 913-1193 limits assumed): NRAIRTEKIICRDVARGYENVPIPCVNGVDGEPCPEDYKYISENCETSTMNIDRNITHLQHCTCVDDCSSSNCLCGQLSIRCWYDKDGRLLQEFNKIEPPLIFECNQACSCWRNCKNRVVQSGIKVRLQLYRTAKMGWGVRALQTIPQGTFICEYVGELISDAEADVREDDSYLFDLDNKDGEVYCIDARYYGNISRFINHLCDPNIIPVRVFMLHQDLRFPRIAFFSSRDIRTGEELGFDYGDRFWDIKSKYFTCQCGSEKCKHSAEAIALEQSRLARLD
#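 Using a bead-based AlphaScreen, monomethylated H3K9 product from 2 h room-temperature reactions (G9a 20 nM, peptide 500 nM, SAM 20 uM) was detected with 0.5 ug/mL rabbit anti-H3K9me1 antibody.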
# HP1b chromo inh: blocks HP1-beta chromodomain binding to methylated histone tails. AID 540317. Potency, µM (series often up to 114 µM), most hits filed as inhibitors. AlphaScreen HP1-beta / biotin-H3K9me3 peptide binding. 0.56% of 390,000 active. P83916; further: nearly all actives have a fitted effect of over 70% in size
# Target sequence (P83916 whole entry, looked up): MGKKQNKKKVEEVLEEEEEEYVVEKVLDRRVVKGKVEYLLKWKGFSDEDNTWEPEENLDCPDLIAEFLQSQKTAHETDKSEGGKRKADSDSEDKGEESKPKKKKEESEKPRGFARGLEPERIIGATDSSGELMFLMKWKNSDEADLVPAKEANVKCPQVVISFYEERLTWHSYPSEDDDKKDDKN
#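 Compound inhibition of the preformed complex between 50 nM HP1-beta and 50 nM biotinylated H3K9me3 peptide was read by AlphaScreen. Buffer was PBS pH 7.4 with 0.01% Tween-20. Incubations ran 30 min at room temperature, with 10 ug/mL donor/acceptor beads.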
# Sfp PPTase inh: inhibitors of Bacillus subtilis Sfp phosphopantetheinyl transferase; Biochemical Sfp PPTase activity, qHTS; 3.5% of 310,000 active; Q9F4F7; Potency, µM, usual class: inhibitors;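 further: the enzyme is Sfp with the accession as filed and its product quenches rhodamine fluorescence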
#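 With Hepes-Na pH 7.6 buffer containing 10 mM MgCl2, Sfp (15 nM) modified BHQ-2-YbbR (12.5 uM) using rhodamine-CoA (5 uM). Two reads 30 minutes apart at 525/598 nm yielded each well's rate.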
# JMJD2A Tudor: inhibitors of human JMJD2A Tudor domain. AlphaScreen JMJD2A-Tudor / H3K4me3 peptide binding. Potency, µM (highest dose often 114 µM), actives largely listed as inhibitors. AID 504339. 4.4% of 390,000 active; further: nearly all actives have a fitted effect of over 50% in size
# BAZ2B block: blocks human BAZ2B; Potency, µM (top dose mostly 114 µM), most hits filed as inhibitors; AlphaScreen BAZ2B-H3K14Ac peptide displacement; Q9UIF8; AID 504333; 4.4% of 360,000 active; further: nearly all actives have a fitted effect of over 60% in size
#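 Inhibition is scored as reduced AlphaScreen emission. The BAZ2B/b-H3(5-23)K14Ac complex (50 nM each) in PBS pH 7.4, 0.01% Tween-20 meets compound (up to 110 uM) for 30 min at RT before bead addition.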
# TDP1 block: TDP1 (human) enzyme inhibition; 0.28% of 350,000 active; Q9NUW8; recombinant TDP1, AlphaScreen DNA substrate cleavage; Potency, µM (highest dose often 130 µM), actives largely listed as inhibitors; further: nearly all actives have a fitted effect of over 40% in size
#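 AlphaScreen read-out: signal falls as enzyme removes the 3' tyrosine-FITC from a 5'-biotinylated DNA oligo (15 nM, 5 min, RT). Enzyme was E. coli-made recombinant Tdp1 at 1 nM, exposed to compound for 15 min beforehand; beads 10 ug/ml, 10 min.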
# A number is an active result; i = inactive; ? = inconclusive; nt = no result given; [ ] = another dose, or the depositor's remark. The call rests on the fitted dose curve; in most records, active means well fitted curve in the direction sought with a large enough effect; inconclusive means small, poorly fitted or top-dose-only effect, or another doubt; inactive means no such curve, though single readings can be large; an effect the other way counts as inactive or inconclusive.
SMILES,G9a inh,HP1b chromo inh,Sfp PPTase inh,JMJD2A Tudor,BAZ2B block,TDP1 block
CCc1nnc(SCc2cccc(Cl)c2)c2cc3sccc3n12,i,i,nt,i,i,i
C#CCOCCOCCOCCNc1nc(N2CCN(C(=O)[C@H]([C@@H](C)CC)n3cc([C@@H](N)Cc4ccc(O)cc4)nn3)CC2)nc(N2CCN(C(=O)[C@H](Cc3ccc(O)cc3)n3cc([C@@H](N)CC(C)C)nn3)CC2)n1,?,i,i,14µM,56µM,i
COc1ccc(C(=O)Nc2ccc(Nc3ccccc3)cc2)cc1[N+](=O)[O-],?,?,i,35µM,?,nt
CCN(CC)CCNc1nc(SC)nc2sc3c(c12)CCN(C)C3,?,i,i,i,i,nt
O=S(=O)(c1ccccc1)c1nnn2c1nc(N1CCN(c3ccccc3)CC1)c1cc(Cl)ccc12,i,i,nt,i,i,i
O=C1Nc2ccccc2C1=Nc1ccc2[nH]c3ccccc3c2c1,nt,?,nt,35µM,nt,nt
Cn1c(=O)c2[nH]c(Br)nc2n(C)c1=O,i[12.7 µM],nt,i,nt,nt,nt
O=C(O)C1C2C=CC(C2)C1C(=O)NCc1ccccn1 (centres undefined),i,nt,i,nt,?,i
COCCN1C(=O)C(O)=C(C(=O)c2ccco2)C1c1cccc(Oc2ccccc2)c1 (centres undefined),?,i,i,?,i,i
COc1ccc(Cn2c(SCc3ccc(C(=O)NC4CCCC4)cc3)nc3cccnc32)cc1,i,i,nt,i,i,i
Cc1[nH]nc2c1C(c1ccc(-c3ccccc3C#N)o1)C(C#N)=C(N)O2 (centres undefined),20µM,i,22µM,?,i,i
COCCNCC1C(Oc2ccc(Cl)cc2)C(=O)N1c1ccccc1C (centres undefined),i,i,i,i,i,i
Nc1ccc2c(C(F)(F)F)cc(C(F)(F)F)nc2n1,i,i,i,i,i,i
COc1ccc2c(c1)NC(C)(C)C=C2C,40µM,45µM,?,63µM,40µM,i
CCn1c(C)cs/c1=N\S(=O)(=O)c1ccccc1,i[2.33 µM],i,nt,i,i,i
O=C(O)COc1ccccc1/C=C1\SC(=S)N(/N=C/c2ccccc2O)C1=O,i[2.33 µM],i,?,?,56µM,?
Cc1ccc(-n2nc(-c3ccco3)cc2C(=O)O)cc1,?,i,22µM,i[11.4 µM],79µM,nt
Cc1c(NC(=O)CN(c2ccc(F)cc2)S(=O)(=O)c2ccccc2)c(=O)n(-c2ccccc2)n1C,44.7µM,i,i,i,?,i
O=C(NN=C1CCCCCC1)C(=O)Nc1cccc(Br)c1,i,i,i,i,i,i
COc1ccc(-c2cnn(-c3ccccc3)c2N)cc1OC,i,i,i,?,i,i
CCOC(=O)c1c(NC(=O)CSc2nncs2)sc(C)c1-c1ccccc1,?,i,i,i,i,i
CCOC(=O)c1c(C)[nH]c(-c2csc(C)n2)c1C,?,?,i,?,?,i
Cc1cc(C)n2nc(C(=O)OCC(=O)c3ccc(F)cc3)nc2n1,56µM,i,nt,i,i,nt
O=S(=O)(Nc1ncnc2sc3c(c12)CCC3)c1ccc(Cl)s1,10µM,i,i,i,?,i
CSc1ccccc1OCc1cc(C(=O)N(C)Cc2ccc(C)o2)no1,50.1µM,i,20µM,i,i,i
SMILES,G9a inh,HP1b chromo inh,Sfp PPTase inh,JMJD2A Tudor,BAZ2B block,TDP1 block
CN(C)CCCCOc1ccc(F)cc1,8.9µM,?,i,0.89µM,79µM,i
Cc1ccc2nc(/C(C#N)=C\c3cc(C)n(-c4cccc([N+](=O)[O-])c4)c3C)[nH]c2c1,?,i,i,?,?,i
COc1ccc(S(=O)(=O)N2CCOC2CNC(=O)C(=O)NCCCN2CCOCC2)cc1 (centres undefined),i,i,i,i,i,i
COC(=O)c1sc(C(=O)OC)c(C(=O)OC)c1C(=O)OC,?,i,i,i,i,i
Cc1cc(Br)ccc1OCCCCNC(C)(C)C,nt,i,i,28µM,50µM,i
O=C(NCCc1ccc(Cl)cc1)c1nc(-c2cccc(F)c2)n2c1CCCCC2,25µM,i,nt,22µM,11µM,i
COc1cc(/C=C2/SC(=S)N(CC(=O)Nc3cccnc3)C2=O)cc(OC)c1OC,i,i,i,?,?,i
COc1ccc(NC(=O)N2CC3(CCN(C(=O)c4cccc(F)c4)CC3)C2)cc1,i[12.7 µM],nt,i,nt,nt,nt
C=CCn1c(SCC(=O)c2ccc(Cl)cc2)nnc1-c1ccc2c(c1)OCO2,?,i,i,i,?,i
S=c1[nH]nc(C2CCCCC2)n1Cc1ccccc1,11.2µM,i,i,35.5µM,i,i
O=C(Nc1ccc(S(=O)(=O)Nc2cnc3ccccc3n2)cc1)c1ccccc1Br,i,i,i,i,i,i
Cc1ccccc1NCC(=O)N/N=C\C=C\c1cccc([N+](=O)[O-])c1,?,i,i,50µM,?,i
COc1ccc(CNCCC(c2ccc(C)cc2)c2ccco2)cc1 (centres undefined),5µM,?,nt,25µM,79µM,nt
COc1ccc(S(=O)(=O)N2CCN(C(=O)COc3ccc(C)c(C)c3)CC2)cc1OC,nt,i,i,i,i,i
COc1ccc(CCNC(=O)C(=O)NCC2CCCN2S(=O)(=O)c2cccs2)cc1 (centres undefined),i,i,nt,i,i,i
C(=N/n1c2ccccc2c2ccccc21)/c1ccco1,?,35µM,i,?,8.9µM,i
CCOC(=O)c1cccc(NC(=O)Cc2ccc(NC(=O)N3CCCCc4ccccc43)cc2)c1,i,i,nt,i,i,i
COCCn1nnnc1C(c1cc2cc(C)ccc2[nH]c1=O)N1CCCCCC1 (centres undefined),4.47µM,i,50.1µM,i,i,i
C=CC[n+]1c(/C=C2\C=Cc3cc(C)ccc3N2CC)ccc2ccccc21,28.2µM,?,i,50.1µM,35.5µM,i
O=[N+]([O-])c1ccc(S(=O)(=O)N2CCSC2c2ccco2)cc1 (centres undefined),8.9µM,i,40µM,?,?,i
Cc1ccc(S(=O)(=O)Nc2ccccn2)cc1[N+](=O)[O-],i,i,i,i,nt,i
CC1(C)Cc2c(cnn2-c2cccc(F)c2)C(NC(=O)CN2CCCC2=O)C1 (centres undefined),nt,i,i,i,i,i
CCc1nnc(NC2=NCCC2)s1,?,i,56.2µM,70.8µM,?,nt
Cc1ccccc1Nc1c(-c2cccc(O)c2)nc2ccc(Br)cn12,i,i,nt,i,i,i

# Screening results: PubChem, National Center for Advancing Translational Sciences (NCATS)
